# Laboratory results taken from PubChem BioAssay (EPA / NIEHS).
# Active and inactive are the calls of the source. How the source made its calls: active means hit-call score of the fitted dose curve at least 0.9, where 1 is the maximum; inactive means score below 0.9.
# Read-out: Insulin-like growth factor-binding protein 1 (IGFBP1), IGFBP1 (gene 3484)
# Test: LTEA_HepaRG_IGFBP1: Life Technologies and Expression Analysis (LTEA) Assay for Insulin-like growth factor-binding protein 1 (IGFBP1) using HepaRG (AID 2283508)
# Conditions: mRNA level, 48 h; actives raise or lower the signal
# How it was run: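 qRT-PCR mRNA read-out (TaqMan, Fluidigm array), normalised to three housekeeping genes; HepaRG cells, 48 h exposure, 8-pt half-log series from 100 uM, 0.5% DMSO vehicle; bidirectional curve fit vs DMSO baseline.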
SMILES,outcome,AC50
CC(C)CC(C)O (stereo not drawn),inactive,–
CCCCN1C(=O)[C@@H]([C@H](O)C2CCCCC2)NC(=O)C12CCN(Cc1ccc(Oc3ccc(C(=O)O)cc3)cc1)CC2,–,2450 nM (active)
CC(C)c1nnc2ccc(-c3ocnc3-c3cc(F)ccc3F)cn12,–,12800 nM (active)
CNC(C)=O,inactive,–
OCCNCCO,inactive,–
C=CN1CCCC1=O,inactive,–
CCCCCCCCN(C)C,inactive,–
c1ccc2ncccc2c1,inactive,–
CCCCCCOC(=O)CC(CC(=O)OCCCCCC)(OC(=O)CCC)C(=O)OCCCCCC,inactive,–
CCc1cccc(CC)c1N,inactive,–
O=C1CN(N=Cc2ccc([N+](=O)[O-])o2)C(=O)N1,–,33400 nM (active)
CCCC(CCC)C(=O)O,inactive,–
Cc1ncc([C@@H](CCCCCCc2ccc3c(n2)NCCC3)CC(=O)O)cn1,inactive,–
CCCCCCCCCCCCCCCCOS(=O)(=O)O,inactive,–
CCN(CC)C(=S)SSC(=S)N(CC)CC,inactive,–

# Read-out: Interleukin 6 (IL6), IL6 (gene 3569)
# Test: LTEA_HepaRG_IL6: Life Technologies and Expression Analysis (LTEA) Assay for Interleukin 6 (IL6) using HepaRG (AID 2283509)
# Conditions: mRNA level, 48 h; actives raise or lower the signal
# How it was run: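 HepaRG, ~100,000 cells/well, 48 h pre-culture; serum-free induction medium; cmpd 8-pt half-log from 100 uM, 0.5% DMSO, duplicate, 48 h. Lysis in RLT, TaqMan qRT-PCR; gain or loss vs DMSO.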
SMILES,AC50,outcome
COc1cc2c(c(OC)c1OC)-c1ccc(OC)c(=O)cc1[C@@H](NC(C)=O)CC2,144 nM (active),–
CCn1nc(C)c2c1C(=O)NCC(c1ccc(O)cc1)=N2,–,inactive
CCCCCCCCCC,–,inactive
O=C(O)c1ccc2c(c1)nc(C(=O)NC1CCN(C3CC3)CC1)n2Cc1cc(-c2ccc(Cl)s2)on1,–,inactive
Nc1ccn([C@@H]2O[C@H](CO)[C@@H](O)[C@@H]2O)c(=O)n1,–,inactive
NC(=O)NN=Cc1ccc([N+](=O)[O-])o1,–,inactive
OC(Cn1cncn1)(Cn1cncn1)c1ccc(F)cc1F,–,inactive
OCc1ccccc1,–,inactive
NNC(=O)c1ccncc1,–,inactive
CCc1ccc(O)c(C(C)(C)C)c1,–,inactive
CCOC(N)=O,–,inactive
CC(C)CCCCCCOC(=O)C1CCCCC1C(=O)OCCCCCCC(C)C (stereo not drawn),–,inactive
c1ccc(C(O[C@@H]2CCCN(CCc3ccc4c(c3)OCO4)C2)c2ccccc2)cc1,–,inactive
CC(C)C(=O)Nc1ccc([N+](=O)[O-])c(C(F)(F)F)c1,85000 nM (active),–
NC(=O)N(O)[C@@H]1COc2cc(OCc3ccccc3)ccc21,–,inactive
O=c1[nH]cnc2c1ncn2[C@H]1CC[C@@H](CO)O1,–,inactive
NC(N)=O,–,inactive

SMILES,AC50,outcome
COCc1nnc(-c2ccc[n+]([O-])c2)n1-c1c(Cl)c(Cl)cc2[nH]c(=O)c(=O)[nH]c12,–,inactive
OC[C@H]1O[C@@H]2O[C@H]3[C@H](O)[C@@H](O)[C@@H](O[C@H]4[C@H](O)[C@@H](O)[C@@H](O[C@H]5[C@H](O)[C@@H](O)[C@@H](O[C@H]6[C@H](O)[C@@H](O)[C@@H](O[C@H]7[C@H](O)[C@@H](O)[C@@H](O[C@H]1[C@H](O)[C@H]2O)O[C@@H]7CO)O[C@@H]6CO)O[C@@H]5CO)O[C@@H]4CO)O[C@@H]3CO,–,inactive
CC(C)CC(C)O (stereo not drawn),–,inactive
CCCCN1C(=O)[C@@H]([C@H](O)C2CCCCC2)NC(=O)C12CCN(Cc1ccc(Oc3ccc(C(=O)O)cc3)cc1)CC2,2990 nM (active),–
CC(C)c1nnc2ccc(-c3ocnc3-c3cc(F)ccc3F)cn12,–,inactive
CNC(C)=O,–,inactive
OCCNCCO,–,inactive
C=CN1CCCC1=O,–,inactive
CCCCCCCCN(C)C,–,inactive
c1ccc2ncccc2c1,–,inactive
CCCCCCOC(=O)CC(CC(=O)OCCCCCC)(OC(=O)CCC)C(=O)OCCCCCC,–,inactive
CCc1cccc(CC)c1N,–,inactive
O=C1CN(N=Cc2ccc([N+](=O)[O-])o2)C(=O)N1,–,inactive
CCCC(CCC)C(=O)O,–,inactive
Cc1ncc([C@@H](CCCCCCc2ccc3c(n2)NCCC3)CC(=O)O)cn1,–,inactive
CCCCCCCCCCCCCCCCOS(=O)(=O)O,–,inactive
CCN(CC)C(=S)SSC(=S)N(CC)CC,–,inactive

# Read-out: Interleukin 6 Receptor (IL6R), IL6R (gene 3570)
# Test: LTEA_HepaRG_IL6R: Life Technologies and Expression Analysis (LTEA) Assay for Interleukin 6 Receptor (IL6R) using HepaRG (AID 2283510);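 on AC50: differentiated human HepaRG liver cells in serum-free induction medium; TaqMan qRT-PCR signal normalized to ACTB GAPDH and POLR2A housekeeping genes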
# Conditions: mRNA level, 48 h; actives raise or lower the signal
# How it was run: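 Differentiated HepaRG cells, plated 48 h, then exposed in duplicate for 48 h in serum-free induction medium to 8 half-log concentrations (top 100 uM, 0.5% DMSO). IL6R mRNA measured by TaqMan qRT-PCR, normalized to ACTB/GAPDH/POLR2A; bidirectional fit vs DMSO.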
SMILES,AC50,outcome
COc1cc2c(c(OC)c1OC)-c1ccc(OC)c(=O)cc1[C@@H](NC(C)=O)CC2,432 nM (active),–
CCn1nc(C)c2c1C(=O)NCC(c1ccc(O)cc1)=N2,–,inactive
CCCCCCCCCC,–,inactive
O=C(O)c1ccc2c(c1)nc(C(=O)NC1CCN(C3CC3)CC1)n2Cc1cc(-c2ccc(Cl)s2)on1,–,inactive
Nc1ccn([C@@H]2O[C@H](CO)[C@@H](O)[C@@H]2O)c(=O)n1,–,inactive
NC(=O)NN=Cc1ccc([N+](=O)[O-])o1,–,inactive
OC(Cn1cncn1)(Cn1cncn1)c1ccc(F)cc1F,–,inactive
OCc1ccccc1,–,inactive
NNC(=O)c1ccncc1,–,inactive
CCc1ccc(O)c(C(C)(C)C)c1,–,inactive
CCOC(N)=O,–,inactive
CC(C)CCCCCCOC(=O)C1CCCCC1C(=O)OCCCCCCC(C)C (stereo not drawn),–,inactive
c1ccc(C(O[C@@H]2CCCN(CCc3ccc4c(c3)OCO4)C2)c2ccccc2)cc1,–,inactive
CC(C)C(=O)Nc1ccc([N+](=O)[O-])c(C(F)(F)F)c1,–,inactive
NC(=O)N(O)[C@@H]1COc2cc(OCc3ccccc3)ccc21,–,inactive
O=c1[nH]cnc2c1ncn2[C@H]1CC[C@@H](CO)O1,–,inactive
NC(N)=O,–,inactive

SMILES,AC50,outcome
COCc1nnc(-c2ccc[n+]([O-])c2)n1-c1c(Cl)c(Cl)cc2[nH]c(=O)c(=O)[nH]c12,–,inactive
OC[C@H]1O[C@@H]2O[C@H]3[C@H](O)[C@@H](O)[C@@H](O[C@H]4[C@H](O)[C@@H](O)[C@@H](O[C@H]5[C@H](O)[C@@H](O)[C@@H](O[C@H]6[C@H](O)[C@@H](O)[C@@H](O[C@H]7[C@H](O)[C@@H](O)[C@@H](O[C@H]1[C@H](O)[C@H]2O)O[C@@H]7CO)O[C@@H]6CO)O[C@@H]5CO)O[C@@H]4CO)O[C@@H]3CO,–,inactive
CC(C)CC(C)O (stereo not drawn),–,inactive
CCCCN1C(=O)[C@@H]([C@H](O)C2CCCCC2)NC(=O)C12CCN(Cc1ccc(Oc3ccc(C(=O)O)cc3)cc1)CC2,2650 nM (active),–
CC(C)c1nnc2ccc(-c3ocnc3-c3cc(F)ccc3F)cn12,–,inactive
CNC(C)=O,–,inactive
OCCNCCO,–,inactive
C=CN1CCCC1=O,–,inactive
CCCCCCCCN(C)C,–,inactive
c1ccc2ncccc2c1,–,inactive
CCCCCCOC(=O)CC(CC(=O)OCCCCCC)(OC(=O)CCC)C(=O)OCCCCCC,–,inactive
CCc1cccc(CC)c1N,–,inactive
O=C1CN(N=Cc2ccc([N+](=O)[O-])o2)C(=O)N1,–,inactive
CCCC(CCC)C(=O)O,–,inactive
Cc1ncc([C@@H](CCCCCCc2ccc3c(n2)NCCC3)CC(=O)O)cn1,–,inactive
CCCCCCCCCCCCCCCCOS(=O)(=O)O,–,inactive
CCN(CC)C(=S)SSC(=S)N(CC)CC,–,inactive
